Source: PubChem BioAssay (NCATS)
Values joined by “and” are separate entries in the source; they are usually repeats but may differ in a detail not shown here. Equal entries are not always repeated. Results filed as inconclusive are left out. Entries that show only a call come without a potency. The source holds several records for some structures; these can differ, active in one and inactive in another. Active and inactive are the calls of the source. Unless noted, calls come from the whole dose curve; as a rule, active = well fitted curve in the direction sought with a large enough effect; inconclusive = small, poorly fitted or top-dose-only effect, or another doubt; inactive = no such curve, though single readings can be large; an effect the other way counts as inactive or inconclusive.

Experiments:
[1] = Primary qHTS for small molecule stabilizers of the endoplasmic reticulum resident proteome: Secreted ER Calcium Modulated Protein (SERCaMP) assay (AID 1508630)
Method in brief: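 GLuc-SERCaMP-expressing SH-SY5Y cells, pretreated 16 h with compound, are challenged with thapsigargin to empty ER calcium stores; after 4 h, coelenterazine is added directly to the medium and luminescence is imaged.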

[2] = molecular target: Cytochrome P450 2D6 (Homo sapiens) (UniProt P10635); experiment: Cytochrome P450 family 2 subfamily D member 6 (CYP2D6) small molecule antagonists: luciferase biochemical (cell-free) qHTS assay (AID 1645840; active = well fitted curve in the direction sought with a large enough effect in the repeat runs; an effect the other way counts as inactive or inconclusive; note: nearly all actives have a fitted effect of over 55% in size; note: potency is the fitted concentration of half-maximal effect)
Cytochrome P450 2D6 (Homo sapiens), sequence (P10635 whole entry, looked up): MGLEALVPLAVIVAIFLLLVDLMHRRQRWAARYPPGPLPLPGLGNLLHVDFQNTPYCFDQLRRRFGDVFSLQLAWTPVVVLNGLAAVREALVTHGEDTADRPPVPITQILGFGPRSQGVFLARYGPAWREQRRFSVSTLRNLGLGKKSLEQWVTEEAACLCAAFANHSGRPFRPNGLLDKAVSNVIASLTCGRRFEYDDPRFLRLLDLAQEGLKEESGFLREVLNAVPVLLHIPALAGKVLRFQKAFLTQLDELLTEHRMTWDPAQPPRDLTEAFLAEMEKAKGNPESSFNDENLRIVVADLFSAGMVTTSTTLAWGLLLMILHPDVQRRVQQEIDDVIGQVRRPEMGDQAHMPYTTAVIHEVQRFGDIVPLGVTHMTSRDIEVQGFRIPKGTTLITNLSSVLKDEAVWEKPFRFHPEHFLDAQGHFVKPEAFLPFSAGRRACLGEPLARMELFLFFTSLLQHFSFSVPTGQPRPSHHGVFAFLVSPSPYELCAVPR
Method in brief: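 P450-Glo luminescent screen: recombinant CYP2D6 enzyme–proluciferin substrate mix preincubated with compound 10 min at room temperature, then NADPH regeneration added for 1 h at room temperature. Detection reagent added for 20 min; luciferin light read as relative luminescence units.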

[3] = molecular target: Cytochrome P450 2C9 (Homo sapiens) (UniProt P11712); experiment: Cytochrome P450 family 2 subfamily C member 9 (CYP2C9) small molecule antagonists: luciferase biochemical (cell-free) qHTS assay (AID 1645842; active = well fitted curve in the direction sought with a large enough effect in the repeat runs; an effect the other way counts as inactive or inconclusive; note: nearly all actives have a fitted effect of over 55% in size; note: potency is the fitted concentration of half-maximal effect)
Cytochrome P450 2C9 (Homo sapiens), sequence (P11712 whole entry, looked up): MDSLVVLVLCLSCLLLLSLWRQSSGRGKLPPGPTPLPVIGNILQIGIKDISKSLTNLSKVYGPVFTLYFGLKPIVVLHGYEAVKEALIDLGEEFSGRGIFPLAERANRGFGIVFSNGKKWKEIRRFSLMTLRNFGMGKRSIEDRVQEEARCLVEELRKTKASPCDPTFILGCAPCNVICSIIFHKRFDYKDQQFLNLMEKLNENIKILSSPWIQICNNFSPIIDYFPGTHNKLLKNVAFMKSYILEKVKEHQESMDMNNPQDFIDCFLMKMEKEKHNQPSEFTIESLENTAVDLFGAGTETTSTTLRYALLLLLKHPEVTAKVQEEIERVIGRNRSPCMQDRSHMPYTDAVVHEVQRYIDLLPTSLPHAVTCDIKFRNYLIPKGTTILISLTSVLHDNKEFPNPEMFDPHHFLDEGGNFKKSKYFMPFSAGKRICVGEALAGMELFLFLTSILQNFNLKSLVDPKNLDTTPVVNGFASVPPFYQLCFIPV
Method in brief: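 Luminescence, after 20 min with luciferin detection reagent, reflected CYP2C9 turnover during a 1 h NADPH-driven reaction at 37C. Enzyme-substrate mix contained 0.4% bovine serum albumin and was preincubated with compound 10 min at room temperature.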

[4] = molecular target: N-terminal Xaa-Pro-Lys N-methyltransferase 1 (Homo sapiens) (UniProt Q9BV86); experiment: Confirmatory qHTS for Inhibitors of N-terminal methyltransferase 1 (NTMT1): MTaseGlo Assay (AID 1645874); note: nearly all actives have a fitted effect of over 65% in size; note: potency is the fitted concentration of half-maximal effect;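 for activity change, negative = inhibition: luminescence from SAH made as NTMT1 methylates SPKRIA peptide using SAM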
N-terminal Xaa-Pro-Lys N-methyltransferase 1 (Homo sapiens), sequence (Q9BV86 whole entry, looked up): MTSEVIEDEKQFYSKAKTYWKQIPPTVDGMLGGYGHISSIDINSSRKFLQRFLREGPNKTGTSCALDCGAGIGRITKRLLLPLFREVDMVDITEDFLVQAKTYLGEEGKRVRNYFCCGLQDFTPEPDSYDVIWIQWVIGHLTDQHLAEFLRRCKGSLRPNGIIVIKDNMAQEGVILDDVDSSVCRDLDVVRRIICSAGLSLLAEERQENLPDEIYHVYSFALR
Method in brief: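 NTMT1 (125 nM) preincubated 15 min with compound and 100 uM SAM, then 1 uM SPKRIA peptide added for 30 min at room temperature. SAH detected by MTase-Glo luminescence; normalized to no-enzyme and DMSO controls, fitted to 4-parameter Hill.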

[5] = Primary qHTS for inhibitors of nuclear receptor binding SET domain protein 2 (NSD2) in an isogenic RCH-ACV NSD2 p.E1099K mutant (9B) (AID 1645876); note: nearly all actives have a fitted effect of over 70% in size; note: potency is the fitted concentration of half-maximal effect
[6] = Primary qHTS for inhibitors of nuclear receptor binding SET domain protein 2 (NSD2) in an RCH-ACV wild type WT cells (2C) (AID 1645877); note: nearly all actives have a fitted effect of over 70% in size; note: potency is the fitted concentration of half-maximal effect
[7] = molecular target: Catechol O-methyltransferase (Homo sapiens) (UniProt P21964); experiment: Confirmatory Screen for Target Class Profiling of Small Molecule Inhibitors of Methyltransferases (AID 1745852; calls by dose curve; note: potency is the fitted concentration of half-maximal effect); conditions: MTase-Glo luminescence, SAH detection, recombinant enzyme; measured here: COMT max response; stronger effect = lower value
Catechol O-methyltransferase (Homo sapiens), sequence (P21964 whole entry, looked up): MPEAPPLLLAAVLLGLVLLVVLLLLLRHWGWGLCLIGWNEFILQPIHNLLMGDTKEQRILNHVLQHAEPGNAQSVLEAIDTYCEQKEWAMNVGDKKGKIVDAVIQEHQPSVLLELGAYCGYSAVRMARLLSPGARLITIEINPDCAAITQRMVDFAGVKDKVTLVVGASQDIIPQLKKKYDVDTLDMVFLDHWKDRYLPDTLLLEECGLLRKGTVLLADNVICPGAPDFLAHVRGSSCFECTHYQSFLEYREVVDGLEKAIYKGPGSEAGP

[8] = molecular target: Guanidinoacetate N-methyltransferase (Homo sapiens) (UniProt Q14353); experiment: as above; conditions: MTase-Glo luminescence, SAH detection, recombinant enzyme; activity change, negative = inhibition: at 57.3 µM (top of the series) unless noted
[9] = molecular target: Nicotinamide N-methyltransferase (Homo sapiens) (UniProt P40261); experiment: as above; conditions: MTase-Glo luminescence, SAH detection, recombinant enzyme; measured here: NNMT max response; stronger effect = lower value
Nicotinamide N-methyltransferase (Homo sapiens), sequence (P40261 whole entry, looked up): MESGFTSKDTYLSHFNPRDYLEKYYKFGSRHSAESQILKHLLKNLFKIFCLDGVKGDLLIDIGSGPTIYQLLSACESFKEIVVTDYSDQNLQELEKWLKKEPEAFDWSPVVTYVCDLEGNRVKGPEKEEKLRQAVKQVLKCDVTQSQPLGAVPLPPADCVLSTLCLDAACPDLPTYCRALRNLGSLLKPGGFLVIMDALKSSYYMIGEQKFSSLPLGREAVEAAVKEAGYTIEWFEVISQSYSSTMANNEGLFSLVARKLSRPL

[10] = molecular target: Phenylethanolamine N-methyltransferase (Homo sapiens) (UniProt P11086); experiment: as above; conditions: MTase-Glo luminescence, SAH detection, recombinant enzyme; measured here: PNMT max response; stronger effect = lower value
Phenylethanolamine N-methyltransferase (Homo sapiens), sequence (P11086 whole entry, looked up): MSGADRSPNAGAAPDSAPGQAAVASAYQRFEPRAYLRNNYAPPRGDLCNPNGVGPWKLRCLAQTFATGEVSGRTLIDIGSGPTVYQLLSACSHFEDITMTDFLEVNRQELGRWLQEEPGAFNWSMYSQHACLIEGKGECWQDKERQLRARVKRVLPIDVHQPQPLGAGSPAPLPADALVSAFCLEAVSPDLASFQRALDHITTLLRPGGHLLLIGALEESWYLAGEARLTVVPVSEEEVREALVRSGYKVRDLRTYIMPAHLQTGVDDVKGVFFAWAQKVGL

[11] = A High-Content qHTS Against Drug Library for the Identification of Small Molecules that Inhibit DYT1 Early Onset Primary Dystonia-Associated Cell Pathology (AID 1645839; calls by dose curve; note: potency is the fitted concentration of half-maximal effect)
Method in brief: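 In this high-content image screen, delE TorsinA mislocalization in inducible Flp-In 293 cells is scored as %pathology, with cell count serving as the counterscreen. Compound exposure lasts 48 h under tetracycline induction in reduced-serum medium.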

Papain (Carica papaya) = Papain (Carica papaya) (UniProt P00784); experiment: Primary qHTS assay for inhibitors of the protease papain (AID 1645873);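 note: papain turnover of Z-FR-AMC read as the AMC fluorescence gain over 10 min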
Papain (Carica papaya), sequence (P00784 whole entry, looked up): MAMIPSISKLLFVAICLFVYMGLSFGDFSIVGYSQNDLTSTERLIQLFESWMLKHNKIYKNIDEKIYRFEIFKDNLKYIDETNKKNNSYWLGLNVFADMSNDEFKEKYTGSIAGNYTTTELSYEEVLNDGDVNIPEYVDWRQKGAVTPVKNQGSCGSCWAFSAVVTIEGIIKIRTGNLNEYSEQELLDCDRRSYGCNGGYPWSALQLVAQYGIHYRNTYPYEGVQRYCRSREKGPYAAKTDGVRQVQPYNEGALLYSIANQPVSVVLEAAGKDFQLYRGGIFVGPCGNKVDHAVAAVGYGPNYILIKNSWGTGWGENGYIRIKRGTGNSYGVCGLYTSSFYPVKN

[12] = molecular target: Cytochrome P450 3A4 (Homo sapiens) (UniProt P08684); experiment: Cytochrome P450 family 3 subfamily A member 4 (CYP3A4) small molecule antagonists: luciferase qHTS assay (AID 1645841; active = well fitted curve in the direction sought with a large enough effect in the repeat runs; an effect the other way counts as inactive or inconclusive; note: nearly all actives have a fitted effect of over 45% in size)
Cytochrome P450 3A4 (Homo sapiens), sequence (P08684 whole entry, looked up): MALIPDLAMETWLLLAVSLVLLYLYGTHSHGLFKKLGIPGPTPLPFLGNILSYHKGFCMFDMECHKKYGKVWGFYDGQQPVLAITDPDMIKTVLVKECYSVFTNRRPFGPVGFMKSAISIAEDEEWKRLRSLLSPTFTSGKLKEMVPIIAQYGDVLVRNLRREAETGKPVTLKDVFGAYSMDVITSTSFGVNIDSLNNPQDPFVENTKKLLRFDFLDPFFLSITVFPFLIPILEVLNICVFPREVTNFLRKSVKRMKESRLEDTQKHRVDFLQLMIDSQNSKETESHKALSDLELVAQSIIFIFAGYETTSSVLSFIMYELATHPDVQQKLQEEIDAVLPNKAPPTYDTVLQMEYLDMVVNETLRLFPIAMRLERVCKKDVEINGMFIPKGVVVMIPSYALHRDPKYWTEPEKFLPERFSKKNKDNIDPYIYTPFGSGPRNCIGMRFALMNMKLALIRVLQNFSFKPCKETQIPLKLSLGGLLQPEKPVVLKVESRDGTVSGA
Method in brief: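 Luminescent CYP3A4 activity readout: compounds plus enzyme-substrate mix 10 min at room temperature, reaction started with NADPH regenerating system for 1 h, stopped with detection reagent, read after 20 min. Ketoconazole served as control.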

COc1cc2ncnc(Nc3ccc(F)c(Cl)c3)c2cc1OCCCN1CCOCC1
Potency [1]: inactive | Potency [2]: 4.9 µM (active) | Potency [3]: inactive | Potency [4]: 7.58 µM (active) | Potency [5]: 23.7 µM (active) and 20.6 µM (active) and inactive | Potency [6]: 10.6 µM (active) and 11.5 µM (active) | activity [7]: -74.8% | Potency [8]: 24.1 µM (active) | activity [9]: -60.5% | activity [10]: -74.4%

NC(N)=Nc1nc(CSCC/C(N)=N/S(N)(=O)=O)cs1
Potency [1]: inactive | Potency [11]: inactive | Potency [3]: inactive | outcome (Papain (Carica papaya)): inactive | Potency [5]: inactive | Potency [6]: inactive

CCN(CC)CCNC(=O)c1ccc(N)cc1
Potency [1]: inactive | Potency [11]: inactive | Potency [2]: inactive | Potency [3]: inactive | Potency [5]: inactive | Potency [6]: inactive

CC(=O)O[C@]1(C(C)=O)CC[C@H]2[C@@H]3C=C(Cl)C4=CC(=O)[C@@H]5C[C@@H]5[C@]4(C)[C@H]3CC[C@@]21C
Potency [1]: inactive | Potency [11]: inactive | Potency [2]: inactive | Potency [3]: 9.77 µM (active) | Potency [6]: inactive

C[C@@H](O)[C@H]1C(=O)N2C(C(=O)O)=C(S[C@@H]3CN[C@H](C(=O)N(C)C)C3)[C@H](C)[C@H]12
Potency [1]: inactive | Potency [11]: inactive | Potency [2]: inactive | Potency [3]: inactive | Potency [5]: inactive | Potency [6]: inactive

CC(=O)c1ccc(S(=O)(=O)NC(=O)NC2CCCCC2)cc1
Potency [1]: inactive | Potency [11]: inactive | Potency [2]: inactive | outcome (Papain (Carica papaya)): inactive | Potency [5]: inactive | Potency [6]: inactive

O=C(CCCCCCC(=O)Nc1ccccc1)NO
Potency [1]: inactive | Potency [2]: 4.9 µM (active) | Potency [3]: inactive | Potency [5]: 94.4 nM (active) and 1.63 µM (active) and 662 nM (active) | Potency [6]: 106 nM (active) and 649 nM (active) and 833 nM (active)

O=C1NCC2(CCN(CCc3ccccc3)CC2)O1
Potency [1]: inactive | Potency [11]: inactive | outcome [12]: inactive | Potency [3]: inactive | outcome (Papain (Carica papaya)): inactive | Potency [5]: inactive | Potency [6]: inactive

O=c1c(-c2ccc(O)cc2)coc2cc(OC3O[C@H](CO)[C@H](O)[C@H](O)[C@H]3O)cc(O)c12 (some centres undefined)
Potency [1]: inactive | Potency [2]: 30.1 µM (active) | Potency [3]: inactive

COc1ccc2c(Oc3ccc(NC(=O)c4c(C)n(CC(C)(C)O)n(-c5ccccc5)c4=O)nc3)ccnc2c1
Potency [1]: inactive | Potency [2]: inactive | Potency [3]: 19 µM (active) | Potency [5]: inactive

CC/C(=C(\c1ccccc1)c1ccc(OCCN(C)C)cc1)c1ccccc1
Potency [1]: inactive | Potency [11]: 11.2 µM (active) | outcome (Papain (Carica papaya)): inactive | Potency [5]: inactive | Potency [6]: 17.1 µM (active)

COc1cc(Nc2ncc(F)c(Nc3ccc4c(n3)NC(=O)C(C)(C)O4)n2)cc(OC)c1OC
Potency [4]: inactive
